Some test systems named below: SR leukemia; RPMI-8226 leukemia; OVCAR-8 ovarian; OVCAR-5 ovarian; OVCAR-4 ovarian; SK-OV-3 ovarian; IGROV1 ovarian; OVCAR-3 ovarian; NCI/ADR-RES ovarian; T-47D breast; BT-549 breast; MDA-MB-435 melanoma; MCF7 breast; HCT-116 colon; HCC-2998 colon; KM12 colon; HS 578T breast; SW-620 colon.
Common to all, as to assay: NCI-60 one-dose screen, 48 h (100 = growth as untreated, 0 = no growth, -100 = all killed)
Common to all, as to conditions: 10 µM unless noted

SMILES strings stand for the structures. About 83,000 compounds went through this panel and 20% of them were active in at least one assay; those are over-represented in the sample as a whole.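 Results are percent growth after 48 hours of single-concentration exposure. 100 means growth as in untreated cells, lower positive values show inhibition; negative values down to -100 show cell death.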 Values without a mark were called inactive. Active and inactive are the calls of the source. The calls were made as follows: active = growth percent below 10; inactive = the rest.

As to `O=C1C=Cc2ncccc2C1=O`, the growth was 12.2% in the assay with SR leukemia; 27.6% with RPMI-8226 leukemia; 87.8% in the assay with OVCAR-8 ovarian; 106% with OVCAR-5 ovarian; 111% in the assay with OVCAR-4 ovarian; 83.5% in the assay on SK-OV-3 ovarian. Besides, the growth in the assay on IGROV1 ovarian was 105%; in the assay with OVCAR-3 ovarian it was 64.4%; in the assay with NCI/ADR-RES ovarian, 84%; in the assay with T-47D breast, 66.6%; in the assay on BT-549 breast it was 95.5%; in the assay with MDA-MB-435 melanoma, 58.2%. Also, the growth is 12.5% in the assay on MCF7 breast, 27.1% in the assay with HCT-116 colon, 110% with HCC-2998 colon and 104% in the assay on KM12 colon.
`Cc1csc(Nc2nc(-c3ccc(Cl)cc3)nc(C(Cl)(Cl)Cl)n2)n1`: the growth in the assay on SR leukemia is 57%; in the assay on RPMI-8226 leukemia, 76.7%; with OVCAR-8 ovarian it was 89.9%; in the assay on OVCAR-5 ovarian, 99%; in the assay on OVCAR-4 ovarian, 95.5%; with SK-OV-3 ovarian it was 94.1%. The growth in the assay on IGROV1 ovarian was 102%; in the assay on OVCAR-3 ovarian, 67%; in the assay on HS 578T breast, 101%; with T-47D breast, 61.6%; with BT-549 breast, 97.1%; in the assay on MDA-MB-435 melanoma, 89.3%. The growth was 59.4% in the assay on MCF7 breast, 79.1% with HCT-116 colon, 70% in the assay with HCC-2998 colon and 79.6% in the assay on KM12 colon.
Turning to `CCN(CC)CCCCCCNc1ccnc2cc(Cl)ccc12`, the growth was 28.2% in the assay on SR leukemia; 130% in the assay with RPMI-8226 leukemia; 117% in the assay on OVCAR-8 ovarian; 112% with OVCAR-5 ovarian; 75.2% with OVCAR-4 ovarian; 98.2% in the assay on SK-OV-3 ovarian. Besides, the growth with IGROV1 ovarian is 124%; in the assay with OVCAR-3 ovarian, 84.6%; in the assay on HS 578T breast it was 92.4%; with T-47D breast it was 91%; in the assay on BT-549 breast, 86.3%; in the assay with MDA-MB-435 melanoma it was 88.5%. The growth with SW-620 colon is 83.3%; in the assay on MCF7 breast, 82.7%; with HCT-116 colon, 59.1%; with HCC-2998 colon, 107%; in the assay with KM12 colon it was 84.9%.
Regarding `Cc1cc(N2CCCCC2)nc(N(CCCNc2ccnc3cc(Cl)ccc23)Cc2ccco2)n1`, the growth in the assay with SR leukemia was -20.6% (active); with RPMI-8226 leukemia, -35.3% (active); in the assay with OVCAR-8 ovarian it was 42.5%; with OVCAR-5 ovarian, 41.5%; with OVCAR-4 ovarian, 39.8%; in the assay with SK-OV-3 ovarian, 57.4%. Besides, the growth with IGROV1 ovarian is 4.05% (active); in the assay on OVCAR-3 ovarian it was 21%; in the assay on HS 578T breast, 61.3%; in the assay with T-47D breast, 26.9%; in the assay on BT-549 breast, 27.3%; in the assay with MDA-MB-435 melanoma it was -9.54% (active). Further, the growth in the assay on SW-620 colon was 9.49% (active); in the assay on MCF7 breast, 11.7%; with HCT-116 colon, 0.453% (active); in the assay with HCC-2998 colon it was 54.7%; with KM12 colon it was 28.9%.
As to `COC(=O)c1cc(=O)nc(N/N=C/c2ccc(C)cc2)s1`, the growth with SR leukemia was 94.8%; in the assay on RPMI-8226 leukemia, 89.9%; with OVCAR-8 ovarian, 105%; in the assay with OVCAR-5 ovarian, 101%; in the assay with OVCAR-4 ovarian, 96.9%; in the assay with SK-OV-3 ovarian, 110%. Further, the growth with IGROV1 ovarian is 105%; in the assay on OVCAR-3 ovarian, 120%; in the assay with HS 578T breast it was 110%; in the assay with T-47D breast it was 105%; with BT-549 breast, 99.6%; in the assay with MDA-MB-435 melanoma it was 115%. The growth with SW-620 colon is 106%; with HCT-116 colon, 105%; in the assay with HCC-2998 colon, 106%; in the assay with KM12 colon, 110%.
In the case of `O=[N+]([O-])c1cc(S(=O)(=O)c2ccc(F)c([N+](=O)[O-])c2)ccc1F`, the growth with SR leukemia was 9.57% (active); in the assay with RPMI-8226 leukemia, 6.35% (active); in the assay on OVCAR-8 ovarian, 80.9%; in the assay on OVCAR-5 ovarian, 122%; in the assay on OVCAR-4 ovarian it was 112%; in the assay with SK-OV-3 ovarian, 117%. Moreover, the growth is 101% in the assay on OVCAR-3 ovarian; 80.6% in the assay with HS 578T breast; 108% in the assay on NCI/ADR-RES ovarian; 95.8% in the assay with T-47D breast; 107% in the assay on BT-549 breast; 103% in the assay on MDA-MB-435 melanoma. In addition, the growth with SW-620 colon was 48%; in the assay with MCF7 breast, 58.5%; in the assay on HCC-2998 colon, 112%; in the assay with KM12 colon it was 80.2%.
Turning to `OCCNc1nc(Nc2ccc(Cl)c(Cl)c2)nc2ccccc12`, the growth is 3.46% (active) with SR leukemia; 30.7% with RPMI-8226 leukemia; 37.5% in the assay with OVCAR-8 ovarian; 78.3% in the assay on OVCAR-5 ovarian; 44.8% in the assay with OVCAR-4 ovarian; 62.8% with SK-OV-3 ovarian. For the same molecule, the growth is 39.1% in the assay on IGROV1 ovarian; 48.2% in the assay with OVCAR-3 ovarian; 53.3% in the assay on HS 578T breast; 67.9% with T-47D breast; 77.8% in the assay on BT-549 breast; 50% with MDA-MB-435 melanoma. Also, the results for the growth with MCF7 breast, in the assay with HCT-116 colon and with KM12 colon were 30.3%, 29.7% and 35.5%, respectively.
As to `Oc1cc(/C=C/c2nc(N3CCOCC3)c3cc(Cl)c(Cl)cc3n2)cc(O)c1O`, the growth was 87.8% with SR leukemia; 103% in the assay with RPMI-8226 leukemia; 107% with OVCAR-8 ovarian; 102% with OVCAR-5 ovarian; 110% in the assay on OVCAR-4 ovarian; 105% in the assay with SK-OV-3 ovarian. For the same molecule, the growth in the assay with IGROV1 ovarian is 108%; in the assay with HS 578T breast it was 118%; in the assay with NCI/ADR-RES ovarian it was 100%; in the assay on T-47D breast it was 94.9%; in the assay with BT-549 breast, 95.5%; in the assay with MDA-MB-435 melanoma, 106%. The growth in the assay on SW-620 colon was 107%; with MCF7 breast, 106%; in the assay on HCT-116 colon, 104%; in the assay with KM12 colon it was 111%.
Take `C[N+](C)(CCCCCC[N+](C)(C)C1c2ccccc2-c2ccccc21)C1c2ccccc2-c2ccccc21`: the growth with SR leukemia was 98.3%; with RPMI-8226 leukemia, 101%; in the assay on OVCAR-8 ovarian, 104%; in the assay with OVCAR-5 ovarian it was 108%; in the assay with OVCAR-4 ovarian, 111%; in the assay with SK-OV-3 ovarian, 111%. Also, the growth in the assay on OVCAR-3 ovarian is 104%; with HS 578T breast, 98.2%; in the assay on NCI/ADR-RES ovarian, 115%; in the assay with T-47D breast, 108%; with BT-549 breast, 117%; in the assay on SW-620 colon, 106%. The growth was 103% with MCF7 breast, 101% with HCT-116 colon, 110% in the assay on HCC-2998 colon and 111% in the assay with KM12 colon.

The values are drawn from PubChem BioAssay (NCI).
